Values joined by “and” are separate entries in the source; they are usually repeats but may differ in a detail not shown here. Equal values may be shown once. Inconclusive results are not listed. A call without a number means that no potency is given here. Active and inactive are the calls of the source. Calls come from the whole dose curve; as a rule, active = well fitted cell-killing curve with a large enough effect; inconclusive = small, poorly fitted or top-dose-only effect; inactive = no such curve, though single readings can be large or run the other way.

In PubChem BioAssay (NCATS) one finds Potency data, which are given here for 40 molecules.
Potency is the fitted concentration of half-maximal effect.

A short description of this test: qHTS of pediatric cancer cell lines to identify multiple opportunities for drug repurposing: Primary screen for Saos-2 cells (AID 1347097). Note: nearly all actives have a fitted effect of over 40% in size. The conditions noted are these: Saos-2 viability, CellTiter-Glo ATP luminescence, 48 h; series mostly up to 46 µM. The text has this:
Drug repurposing or repositioning has been offered as a strategy for drug development in oncology programs. This approach has special potential for childhood cancers and other rare or orphan diseases, where the expected return on new drug development has been a disincentive to pharmaceuticals. […] In this project we exploit the poly-pharmacology of drugs to discover new indications via phenotypic screening of a panel of 19 well-characterized cell lines derived from solid tumors seen in children and adolescents. The goal is to identify approved drugs with previously unrecognized anticancer properties that has the potential to reveal new mechanisms and biological processes involved in carcinogenesis or drug resistance. We employed a titration-based paradigm (quantitative high-throughput screening or qHTS), where all compounds were tested at multiple concentrations for their effect on cell viability. Concentration-response curves (CRCs) were derived directly from the primary screen, and both potency and efficacy values were used to identify compounds with robust bioactivity profiles. We screened the NIH Chemical Genomics Center (NCGC) Pharmaceutical Collection (NPC) and Mechanism Interrogation Plate (MIPE) small molecule collections of approved and investigational compounds against these cell lines; and measured metabolically active cells after 48 hours of compound treatment as a proxy for cell viability. […] Assay Submitter: Nathalia J. Martinez, National Center for Advancing Translational Sciences, National Institutes of Health, Rockville, MD, USA; email: natalia.martinez@nih.gov Shen, M et al. Quantitative high-throughput phenotypic screening of pediatric cancer cell lines identifies multiple opportunities for drug repurposing. Oncotarget 2017 Dec 19;9(4):4758-4772. PMID 29435139.
The cells were obtained from University of North Carolina (UNC), Pediatric Preclinical Testing Program (PPT), and Coriell Institute (CI). qHTS cell viability assay: Cells were assayed in growth media at a density of 500-1,000 cells/well. Five microliters of cells were dispensed into 1,536-well, white, solid-bottom, TC-treated plates (Greiner Bio One) using a multidrop dispenser and incubated at 37 degrees C, 5% CO2, under a humidified atmosphere for 5 hours. Twenty-three nanoliters of compounds and controls (neutral control DMSO or positive control bortezomib at final concentration of 2.3 µM) were subsequently transferred by Kalypsys pintool. For primary screens, the MIPE collection was tested at 11-point dilutions (final concentrations range from 0.78 nM to 46 µM) and the NPC collection at 8-point dilutions (final concentrations range from 0.59 nM to 46 µM). Compounds tested in follow-up screens were assayed at 11-point dilutions. Cells were incubated for 48 hours, followed by addition of 3 µL of CellTiter-Glo (Promega). After a 15 min incubation at room temperature, samples were analyzed for luminescence intensity using a ViewLux High-throughput CCD imager equipped with clear filters.
Background: Quantitative high-throughput screening tests each substance at several concentrations.
With `CC(C(=O)O)c1cccc(C(=O)c2ccccc2)c1` (stereo not given), the Potency entry is “inactive”.

On to `CC(C)C(=O)Nc1ccc([N+](=O)[O-])c(C(F)(F)F)c1`, for which the Potency is 0.59 µM (active).

As for `Nc1ccn([C@H]2CC[C@@H](CO)O2)c(=O)n1`, the Potency entry was “inactive”.

With `NC12CC3CC(CC(C3)C1)C2`, the Potency result was “inactive”.

For `CNCCCC12CCC(c3ccccc31)c1ccccc12`, the Potency was 26.4 µM (active).

For the molecule `CC[N+](CC)(CC)CCOc1cccc(OCC[N+](CC)(CC)CC)c1OCC[N+](CC)(CC)CC`, the Potency result was “inactive”.

As to `NCCCCCC(=O)O`, the Potency result is “inactive”.

In the case of `CCN1CCCC1CNC(=O)c1cc(S(=O)(=O)CC)c(N)cc1OC` (stereo not given), the Potency result is “inactive”.

On to `Cn1ccc2cc3c(cc21)CCN3C(=O)Nc1cccnc1`, for which the Potency result was “inactive”.

For `CC1(C)O[C@H]2CC(=O)OC[C@]23[C@H]2CC[C@@]4(C)[C@H](c5ccoc5)OC(=O)[C@H]5O[C@]54[C@]2(C)C(=O)C[C@@H]13`, the Potency entry was “inactive”.

In the case of `CC[C@@]1(O)C(=O)OCc2c1cc1n(c2=O)Cc2cc3c(CN(C)C)c(O)ccc3nc2-1`, the Potency was 29.9 nM (active) and 235 nM (active).

On to `Cc1cc(C(C)(C)C)cc(C)c1CC1=NCCN1`, for which the Potency result is “inactive”.

With `CCc1cccc2c3c([nH]c12)C(CC)(CC(=O)O)OCC3` (stereo not given), the Potency result was “inactive”.

With `COc1ccccc1OCC(O)CN1CCN(CC(=O)Nc2c(C)cccc2C)CC1` (stereo not given), the Potency entry was “inactive”.

Consider `Cc1cnc(C(=O)NCCc2ccc(S(=O)(=O)NC(=O)NC3CCCCC3)cc2)cn1`, for which the Potency result was “inactive”.

With `C[C@@H]1CC(=O)NN=C1c1ccc(NN=C(C#N)C#N)cc1`, the Potency is 18.7 µM (active).

With `CN1CCN(CCCN2c3ccccc3Sc3ccc(Cl)cc32)CC1`, the Potency is 0.235 µM (active).

On to `CN(C)c1nc(N(C)C)nc(N(C)C)n1`, for which the Potency result is “inactive”.

In the case of `Cc1ccccc1N1C(=O)c2cc(S(N)(=O)=O)c(Cl)cc2NC1C` (stereo not given), the Potency result is “inactive”.

On to `CN(Cc1cnc2nc(N)nc(N)c2n1)c1ccc(C(=O)N[C@@H](CCC(=O)O)C(=O)O)cc1`, for which the Potency entry is “inactive”.

Turning to `NCCc1cnc[nH]1`, the Potency entry is “inactive”.

Take `COc1nc(C)nc(Cl)c1NC1=NCCN1`: the Potency result was “inactive”.

`CCC1(C)CC(=O)NC1=O` (stereo not given): the Potency result is “inactive”.

Consider `Fc1ccc([C@@H]2CCNC[C@H]2COc2ccc3c(c2)OCO3)cc1`, for which the Potency entry was “inactive”.

Turning to `CCCNCC(O)COc1ccccc1C(=O)CCc1ccccc1` (stereo not given), the Potency result is “inactive”.

Consider `Clc1ccccc1C(c1ccccc1)(c1ccccc1)n1ccnc1`, for which the Potency is 26.6 µM (active) and 33.2 µM (active).

`CC(C)(C)C(=O)Oc1ccc(S(=O)(=O)Nc2ccccc2C(=O)NCC(=O)O)cc1`: the Potency result was “inactive”.

As to `O=c1[nH]cc(F)c(=O)[nH]1`, the Potency entry is “inactive”.

For `CS(=O)(=O)Nc1ccc([N+](=O)[O-])cc1Oc1ccccc1`, the Potency entry was “inactive”.

Turning to `COc1ccc(C2CNC(=O)C2)cc1OC1CCCC1` (stereo not given), the Potency result is “inactive”.

`CN1C(C(=O)Nc2ccccn2)=C(O)c2ccccc2S1(=O)=O`: the Potency result was “inactive”.

Consider `C[C@](N)(Cc1ccc(O)c(O)c1)C(=O)O`, for which the Potency entry is “inactive”.

For `CN(C)CCC=C1c2ccccc2C=Cc2ccccc21`, the Potency was 29.6 µM (active).

For the molecule `CN1CCN(C2=Nc3cc(Cl)ccc3Nc3ccccc32)CC1`, the Potency entry was “inactive”.

As for `COc1cc2nc(N(C)CCCNC(=O)C3CCCO3)nc(N)c2cc1OC` (stereo not given), the Potency entry is “inactive”.

In the case of `O=C(c1ccc(OCCN2CCCCC2)cc1)c1c(-c2ccc(O)cc2)sc2cc(O)ccc12`, the Potency was 14.8 µM (active).

As to `CN(C)CCCN1c2ccccc2CCc2ccc(Cl)cc21`, the Potency was 16.8 µM (active).

Take `COc1cc2c(c(OC)c1OC)-c1ccc(OC)c(=O)cc1[C@@H](NC(C)=O)CC2`: the Potency was 5.3 nM (active) and 1.32 µM (active).

Turning to `Cn1c(=O)c2[nH]cnc2n(C)c1=O`, the Potency result was “inactive”.

Take `NC(CO)C(=O)NNCc1ccc(O)c(O)c1O` (stereo not given): the Potency result is “inactive”.
